The source made the active and inactive calls.
What was measured:
[1] = E. coli DRC41 culture turbidity changes, primary screen, E. coli filamentation inducer project, strain DRC41, OD650, 48 h (AID 1152);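 further: E. coli MC1000 strain DRC41 lacking acrAB efflux pump and sulA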; conditions: E. coli DRC41 (acrAB sulA), higher = more signal, called active from +8 up or from −8 down
[2] = small-molecule binders of probe aLefty1, primary screen, biochemical, small-molecule microarray, 635/667 nm fluorescence (AID 1153); conditions: higher = more signal;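 further: score merges spot fluorescence with signal-to-noise ratio from the scanned slide images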
[3] = PSAC antagonists in infected red cells, primary screen, cell-based, P. falciparum Indochina, OD700, 1 h (AID 1154); conditions: P. falciparum Indochina infected RBC osmotic lysis, higher = more signal, called active from +8 up or from −8 down
[4] = PSAC antagonists in infected red cells, primary screen, cell-based, P. falciparum Indochina, OD700, 2 h (AID 1155);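 further: lysis reports solute entry through the parasite surface anion channel PSAC; channel blockers reduce lysis of infected cells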; conditions: P. falciparum Indochina infected erythrocytes, osmotic lysis OD700; higher = more signal, called active from +8 up or from −8 down
[5] = osmotic lysis modulators in infected erythrocytes, primary screen, PSAC antagonist project, cell-based, P. falciparum Indochina, OD700, 3 h (AID 1156); conditions: higher = more signal, called active from +8 up or from −8 down
[6] = PSAC antagonists in infected red cells, primary screen, cell-based, P. falciparum Indochina, OD700, 18 h (AID 1157); conditions: P. falciparum Indochina infected erythrocytes, osmotic lysis OD700, 18 h; higher = more signal, called active from +8 up or from −8 down
[7] = modulators of S6 phosphorylation in cells, primary screen, cell-based, A549, cytoblot, luminescence, serum-stimulated (AID 1158); conditions: A549 phospho-S6 cytoblot, 5 h, higher = more signal;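 further: serum-stimulated A549 lung adenocarcinoma cells; signal is phosphorylated S6 detected by cytoblot immunostaining with HRP secondary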
[8] = target: NADPH oxidase 2 (Homo sapiens) (UniProt P04839); assay: NOX2-dependent H2O2 signal modulators, primary screen, NOX inhibitor project, cell-based, HEK293-NOX2, PMA-stimulated, Amplex Red fluorescence (AID 1159); conditions: 45 min, higher = more signal, called active from +8 up or from −8 down; further: test concentration not given here
Chain of NADPH oxidase 2 (Homo sapiens) (P04839 whole entry, looked up): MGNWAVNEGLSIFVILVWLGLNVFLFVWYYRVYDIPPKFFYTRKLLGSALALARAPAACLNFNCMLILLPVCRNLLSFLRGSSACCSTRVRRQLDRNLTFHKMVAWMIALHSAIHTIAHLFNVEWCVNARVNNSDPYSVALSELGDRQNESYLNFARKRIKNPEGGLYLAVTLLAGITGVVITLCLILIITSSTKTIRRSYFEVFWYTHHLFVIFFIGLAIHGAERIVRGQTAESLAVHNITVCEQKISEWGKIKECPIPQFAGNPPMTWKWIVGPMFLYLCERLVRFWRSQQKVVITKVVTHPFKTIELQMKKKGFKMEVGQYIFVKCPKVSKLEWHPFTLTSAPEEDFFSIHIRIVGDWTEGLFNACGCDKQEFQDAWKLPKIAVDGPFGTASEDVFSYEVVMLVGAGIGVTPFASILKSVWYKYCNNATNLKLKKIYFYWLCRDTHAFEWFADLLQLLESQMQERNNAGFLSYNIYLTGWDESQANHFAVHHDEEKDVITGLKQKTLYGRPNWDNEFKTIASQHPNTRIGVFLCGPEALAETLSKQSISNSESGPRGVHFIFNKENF

[9] = target: NADPH oxidase 4 (Homo sapiens) (UniProt Q9NPH5); assay: NOX4-dependent H2O2 signal modulators, primary screen, NOX inhibitor project, cell-based, HEK293-NOX4, tetracycline-induced, Amplex Red fluorescence (AID 1160); conditions: 45 min, higher = more signal, called active from +8 up or from −8 down
Chain of NADPH oxidase 4 (Homo sapiens) (Q9NPH5 whole entry, looked up): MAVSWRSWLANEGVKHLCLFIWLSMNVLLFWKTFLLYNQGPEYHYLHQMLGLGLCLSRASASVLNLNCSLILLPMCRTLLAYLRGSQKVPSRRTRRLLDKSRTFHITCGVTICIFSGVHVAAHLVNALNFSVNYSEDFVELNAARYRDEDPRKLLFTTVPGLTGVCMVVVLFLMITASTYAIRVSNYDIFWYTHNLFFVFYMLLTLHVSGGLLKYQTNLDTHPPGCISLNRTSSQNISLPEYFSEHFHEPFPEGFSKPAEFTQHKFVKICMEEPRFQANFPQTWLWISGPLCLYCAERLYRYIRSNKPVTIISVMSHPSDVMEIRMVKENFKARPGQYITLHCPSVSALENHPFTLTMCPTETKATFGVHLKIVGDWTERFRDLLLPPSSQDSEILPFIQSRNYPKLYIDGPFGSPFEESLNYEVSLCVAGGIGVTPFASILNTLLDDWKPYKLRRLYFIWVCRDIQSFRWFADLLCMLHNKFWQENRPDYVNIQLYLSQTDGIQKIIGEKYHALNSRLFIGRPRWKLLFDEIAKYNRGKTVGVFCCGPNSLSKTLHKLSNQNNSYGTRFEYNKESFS

[10] = target: NADPH oxidase 5 (Homo sapiens) (UniProt Q96PH1); assay: NOX5-dependent H2O2 signal modulators, primary screen, NOX inhibitor project, cell-based, HEK293-NOX5, Amplex Red fluorescence (AID 1161); conditions: HEK293-NOX5, ionomycin, 45 min, higher = more signal
Chain of NADPH oxidase 5 (Homo sapiens) (Q96PH1 whole entry, looked up): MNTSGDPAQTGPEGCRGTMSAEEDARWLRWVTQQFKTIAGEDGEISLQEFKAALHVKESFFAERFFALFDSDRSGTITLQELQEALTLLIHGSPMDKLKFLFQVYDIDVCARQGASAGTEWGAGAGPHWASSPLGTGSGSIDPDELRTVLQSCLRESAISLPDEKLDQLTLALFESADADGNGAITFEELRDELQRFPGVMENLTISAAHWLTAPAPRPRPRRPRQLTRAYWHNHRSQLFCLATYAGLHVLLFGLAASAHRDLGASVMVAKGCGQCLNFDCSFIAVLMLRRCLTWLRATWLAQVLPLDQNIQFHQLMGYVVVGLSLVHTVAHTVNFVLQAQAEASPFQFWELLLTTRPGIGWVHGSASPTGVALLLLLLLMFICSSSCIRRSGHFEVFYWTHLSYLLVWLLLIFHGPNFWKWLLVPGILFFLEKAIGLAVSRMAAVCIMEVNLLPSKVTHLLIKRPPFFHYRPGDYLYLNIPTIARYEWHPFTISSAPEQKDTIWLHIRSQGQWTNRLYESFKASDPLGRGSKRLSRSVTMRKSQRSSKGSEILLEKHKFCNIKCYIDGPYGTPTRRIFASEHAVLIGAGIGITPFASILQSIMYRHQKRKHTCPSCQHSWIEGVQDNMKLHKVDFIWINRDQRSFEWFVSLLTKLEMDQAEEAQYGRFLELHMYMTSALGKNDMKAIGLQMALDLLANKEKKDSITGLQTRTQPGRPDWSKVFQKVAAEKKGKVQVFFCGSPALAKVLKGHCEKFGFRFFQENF

Row | Structure (SMILES) | z-score [1] | composite z-score [2] | z-score [3] | z-score [4] | z-score [5] | z-score [6] | z-score [7] | z-score [8] | z-score [9] | z-score [10]
1 | C=C[C@@H](C)[C@H](O)c1ccc(OCCO)cc1 | 0.227 (inactive) | -0.193 | 1.79 (inactive) | 0.833 (inactive) | 0.485 (inactive) | 0.402 (inactive) | -0.198 | -0.613 (inactive) | -0.311 (inactive) | 0.394
2 | CC(C)CNC(=O)[C@@]1(c2ccc([N+](=O)[O-])cc2)CC(=O)N(C2CCCCC2)[C@@H]1c1ccc(CO)cc1 | 0.706 (inactive) | 0.164 | 0.879 (inactive) | -0.189 (inactive) | 0.0352 (inactive) | -0.013 (inactive) | 0.358 | 0.382 (inactive) | 0.581 (inactive) | 0.668
3 | CC(=O)N1CC(C(O)C2C=CC3C(=O)NC(=O)C3N2Nc2ccc(Cl)cc2Cl)c2ccccc21 (stereo not given) | -1.14 (inactive) | 0.176 | 3.47 (inactive) | 1.36 (inactive) | -0.0499 (inactive) | 1.17 (inactive) | -0.746 | -0.849 (inactive) | -4.86 (inactive) | -2.57
4 | COCCOC(=O)N1C(=O)[C@@]2(c3cc(C#CC4(O)CCCCCC4)ccc31)[C@H](c1ccc(OCCO)cc1)N1[C@H](c3ccccc3)[C@H](c3ccccc3)OC(=O)[C@H]1[C@@H]2C(=O)Nc1nc2ccccc2s1 | -0.595 (inactive) | 0.718 | 2.53 (inactive) | 2.08 (inactive) | 0.834 (inactive) | 1.53 (inactive) | -0.652 | 0.549 (inactive) | 0.131 (inactive) | 1.94
5 | COCCOC(=O)N1C(=O)[C@@]2(c3cc(C#CCC(C(=O)OC)C(=O)OC)ccc31)[C@H](C(=O)NC[C@H](O)c1ccccc1)[C@H]1C(=O)O[C@H](c3ccccc3)[C@H](c3ccccc3)N1[C@@H]2c1ccc(O)cc1 | -0.128 (inactive) | 0.0977 | 2.35 (inactive) | -0.27 (inactive) | 0.283 (inactive) | 0.27 (inactive) | 0.0648 | 1.71 (inactive) | 1.01 (inactive) | 1.84
6 | COCCOC(=O)N1C(=O)[C@@]2(c3cc(C#CCCO)ccc31)[C@H](c1ccccc1OCCO)N1[C@H](c3ccccc3)[C@H](c3ccccc3)OC(=O)[C@H]1[C@@H]2C(=O)N1CCCCCCC1 | 1.59 (inactive) | 2.58 | 2.44 (inactive) | 0.0348 (inactive) | 0.431 (inactive) | 0.951 (inactive) | 0.626 | 0.6 (inactive) | 1.29 (inactive) | 1.35
7 | NC(=O)NCC#Cc1ccc2c(c1)[C@]1(C(=O)N2)[C@H](C(=O)N2CCN(c3ncccn3)CC2)[C@H]2C(=O)O[C@H](c3ccccc3)[C@H](c3ccccc3)N2[C@@H]1c1ccc(OCCO)cc1 | 0.682 (inactive) | 0.309 | 5.91 (inactive) | 1.66 (inactive) | -0.015 (inactive) | 0.689 (inactive) | -0.24 | 1.44 (inactive) | 1.1 (inactive) | 1.12
8 | C=CCC(OC(C)=O)[C@@H]1[C@@H](N(Cc2ccc(-c3ccccc3)cc2)C(=O)Cc2ccc(F)cc2)c2cc(OCCCO)ccc2N1C(=O)Cc1ccc2ccccc2c1 (stereo not given in full) | 0.882 (inactive) | 0.0774 | 1.84 (inactive) | 0.791 (inactive) | -0.205 (inactive) | 0.381 (inactive) | -0.199 | 0.587 (inactive) | 0.512 (inactive) | 1.88
9 | CN(C)CCCCNC(=O)[C@H]1C[C@H]2C(=O)N[C@@H](CCCC[N+](C)(C)C)C(=O)N2[C@H]1c1ccc(O)cc1 | 1.67 (inactive) | -0.2 | 1.32 (inactive) | -0.539 (inactive) | -0.27 (inactive) | -1.63 (inactive) | 0.0054 | 0.622 (inactive) | 0.319 (inactive) | 1.31
10 | C[C@]1(C(=O)NCC(F)(F)F)c2ccccc2C(=O)N(Cc2ccccc2)[C@H]1c1ccc(CO)cc1 | 0.588 (inactive) | 0.382 | 2.28 (inactive) | 0.0336 (inactive) | -0.201 (inactive) | -0.162 (inactive) | -0.617 | -0.0434 (inactive) | 0.431 (inactive) | 0.17
11 | C=C[C@@H](OC)[C@H](OC(=O)Nc1ccc(SC)cc1)c1ccc(OCCO)cc1 | -3.28 (inactive) | 0.137 | 26.7 (active) | 16.4 (active) | 2.11 (inactive) | 1.78 (inactive) | 0.285 | 0.403 (inactive) | 0.357 (inactive) | 0.00434
12 | COc1cc2c(cc1O)C(c1cccs1)N(Cc1sc3ccccc3c1Cl)CC2 (stereo not given) | -1.49 (inactive) | 0.0479 | 10.4 (active) | 3.63 (inactive) | -0.333 (inactive) | 2.24 (inactive) | -0.511 | -3.92 (inactive) | -2.48 (inactive) | -3.48
13 | COCCOC(=O)N1C(=O)[C@@]2(c3cc(C#CCNC(N)=O)ccc31)[C@H](c1ccc(OCCO)cc1)N1[C@H](c3ccccc3)[C@H](c3ccccc3)OC(=O)[C@H]1[C@@H]2C(N)=O | 0.336 (inactive) | -0.346 | 4.37 (inactive) | 1.02 (inactive) | -0.383 (inactive) | 0.0173 (inactive) | -0.412 | 1.84 (inactive) | 1.34 (inactive) | 0.646
14 | [N-]=[N+]=NCc1ccccc1[C@H]1OC(c2ccc(OCCCO)cc2)=N[C@@]1(Cc1ccccc1)C(=O)NCCN1CCOCC1 | 0.694 (inactive) | 0.843 | 28.1 (active) | 22.1 (active) | 3.64 (inactive) | 3.74 (inactive) | -0.281 | 0.0323 (inactive) | 1.93 (inactive) | 1.58
15 | COCCCNC(=O)[C@@]1(Sc2ccc(C)cc2)CC(=O)N(C(C)C)[C@@H]1c1ccc(CO)cc1I | -0.158 (inactive) | 0.0445 | 6.72 (inactive) | -0.602 (inactive) | 0.349 (inactive) | -1.49 (inactive) | 1.61 | 1.77 (inactive) | -1.47 (inactive) | -0.854
16 | CCOC(=O)C1=CCN(S(=O)(=O)c2ccc(C)cc2)C1c1ccccc1 (stereo not given) | -1.44 (inactive) | 0.121 | 3.1 (inactive) | 0.8 (inactive) | -0.451 (inactive) | 0.806 (inactive) | -0.489 | 0.532 (inactive) | -1.38 (inactive) | -0.86
17 | CCCCNC(=O)c1ccc(C#C[Si](C(C)C)(C(C)C)C(C)C)c(OC(C)=O)c1 | -0.52 (inactive) | -0.0518 | 0.964 (inactive) | 0.272 (inactive) | 0.551 (inactive) | 0.158 (inactive) | 0.152 | 1.26 (inactive) | 0.355 (inactive) | 0.458
18 | C=C(/C(=C/C[C@H](OC(=O)c1ccncc1)c1cccc(OCCO)c1)c1cnc2ccccc2c1)C(C)C | -0.599 (inactive) | -0.0046 | 6.01 (inactive) | 2.44 (inactive) | -2.09 (inactive) | 0.626 (inactive) | -0.787 | -4.67 (inactive) | -0.946 (inactive) | -1.49
19 | C=C(COC)C(=O)CC[C@@H](OC(=O)c1cccnc1)c1ccccc1OCCO | 0.0001 (inactive) | -0.106 | 21.2 (active) | 2.88 (inactive) | 0.793 (inactive) | 0.65 (inactive) | -0.347 | -2.12 (inactive) | -0.369 (inactive) | -1.4
